Source: PubChem
NIH3T3 tox – cytotoxic compounds in NIH 3T3 cells; NIH 3T3 viability, CellTiter-Glo ATP luminescence, 48-72 h; Potency, µM (doses to about 96.7 µM), inactives show at the highest dose activity change, negative = cytotoxicity, most hits filed as inhibitors; 94,000 tested, 4.3% active; AID 1345082; further: nearly all actives have a fitted effect of over 55% in size
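Mouse fibroblast NIH 3T3 cells, 400 per well, received compound via pintool and were incubated for 48 or 72 hr prior to CellTiter-Glo ATP luminescence measurement.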
FLuc inh – Photinus pyralis luciferase inhibition; Potency, µM (series often up to 115 µM), most hits filed as inhibitors; 76,000 tested, 2.5% active; P08659; purified P. pyralis luciferase, luminescence, biochemical; further: nearly all actives have a fitted effect of over 65% in size
Target sequence (P08659 whole entry, looked up): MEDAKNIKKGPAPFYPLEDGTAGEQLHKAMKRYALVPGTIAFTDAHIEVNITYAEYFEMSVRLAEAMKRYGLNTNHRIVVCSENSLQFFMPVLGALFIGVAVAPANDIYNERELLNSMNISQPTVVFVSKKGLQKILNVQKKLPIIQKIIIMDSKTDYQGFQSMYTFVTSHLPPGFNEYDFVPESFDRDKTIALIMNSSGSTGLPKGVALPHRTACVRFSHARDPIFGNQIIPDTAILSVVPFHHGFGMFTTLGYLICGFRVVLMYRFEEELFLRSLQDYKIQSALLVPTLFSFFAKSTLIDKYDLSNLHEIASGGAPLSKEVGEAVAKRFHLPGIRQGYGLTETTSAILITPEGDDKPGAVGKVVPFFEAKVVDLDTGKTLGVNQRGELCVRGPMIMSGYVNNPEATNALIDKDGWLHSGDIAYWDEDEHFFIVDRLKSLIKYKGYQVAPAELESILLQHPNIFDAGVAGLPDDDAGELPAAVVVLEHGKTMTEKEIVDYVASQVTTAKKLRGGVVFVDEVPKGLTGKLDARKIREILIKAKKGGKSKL
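Luminescence read by CCD imager after adding enzyme (10nM final) to wells holding compound, titrated in qHTS. Substrates 10uM each D-luciferin and ATP; buffer 50mM Tris acetate pH 7.5, 10mM Mg acetate, Tween-20, BSA.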
hNpr1 antagonist – antagonists of human natriuretic peptide receptor Npr1; P16066; HEK293 hNpr1 GloSensor cGMP, ANP-stimulated luminescence; Potency, µM (top dose mostly 46.3 µM), for inactives: at the highest dose activity change, negative = inhibition, hits mostly inhibitors; 76,000 tested, 1.6% active; calls by dose curve; further: nearly all actives have a fitted effect of over 60% in size
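Compound pre-incubated 30 min at room temperature on GloSensor-loaded HEK293 cells stably carrying hNpr1 and the pGS-40F cGMP biosensor. Stimulation uses hNppA at 0.1 nM final; luminescence is taken at baseline and 20 min post-agonist.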
HEK293 tox – HEK 293 cell cytotoxicity; HEK 293 viability, ATP luminescence (CellTiter-Glo), 48-72 h; Potency, µM (series often up to 115 µM), for the others: top-dose activity change, negative = cytotoxicity, usual class: inhibitors; 94,000 tested, 6.6% active; AID 1345083; further: nearly all actives have a fitted effect of over 60% in size
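Cells seeded first (HEK 293, 250 cells/well), then compound added by pintool. Incubation ran 48 or 72 hr at 37 degree Celsius. CellTiter-Glo was added and luminescence imaged after 10 min at room temperature.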
GPT2 inh – GPT2 alanine aminotransferase inhibition | Q8TD30 | Recombinant GPT2, coupled pyruvate oxidase/HRP Amplex Red fluorescence | Potency, µM (top dose mostly 57.7 µM), without a hit: at the highest dose activity change, negative = inhibition, usual class: inhibitors | 100,000 tested, 0.25% active; further: nearly all actives have a fitted effect of over 60% in size
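Fluorescence of coupled pyruvate oxidase/HRP/Amplex Red system (50uM Amplex, 30 min, dark) reports pyruvate formed by GPT2. Enzyme reaction: 10ng/uL GPT2, 2mM L-alanine, 250uM a-KG, 30 min room temperature, pH 7.5; 50uM AOA control.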
* = called active by the depositor; i = inactive; u = inconclusive; x = no result shown; ! = not confirmed by another sample; [ ] = another dose, or the depositor's remark. Only some compounds are listed: those with a hit (about 10% of all), similar ones and a draw of the others. Unless noted, the call rests on the fitted dose curve; in most records, active means well fitted curve in the direction sought with a large enough effect; inconclusive means small, poorly fitted or top-dose-only effect, or another doubt; inactive means no such curve, though single readings can be large; an effect the other way counts as inactive or inconclusive. On the % scale 0 is the no-effect control and ±100 the full control effect; potency means the concentration at half of the fitted maximal effect.

SMILES	NIH3T3 tox	FLuc inh	hNpr1 antagonist	HEK293 tox	GPT2 inh
O=C(NC1CCN(c2cc(-c3ccc(F)cc3)[nH]n2)C1)c1c[nH]c2ccccc12 (centres undefined)	32µM*	i	-23%	40µM*	u
NC(=O)N1CCCC(C(=O)NCCc2noc(-c3ccccc3)n2)C1 (centres undefined)	i	i	2%	5%	-6%
Cn1cnc(C(=O)N2CCC(Cc3ccc(COc4cccc(F)c4)cc3)CC2)c1	u	x	x	16µM*	-8%
COc1ccc(-c2cn3cc(C(=O)NCc4cccc(C(F)(F)F)c4)nc3s2)cc1	u	x	x	35µM*	u
Cc1ccccc1Cn1cc(-c2ccncc2)cc1C(=O)NCc1ccncc1	u	i	-10%	u	-7%
CC1(C)C(=O)N(Cc2ccccc2)[C@H]2CN(CC3CCOC3)C[C@H]2[S+]1(=O)[O-] (some centres undefined)	89µM*	i	5%[70.6 µM]	i	4%[88.5 µM]
O=C1Cc2c(-c3ccccc3)n[nH]c2CN1CCOc1ccccc1	u	u	13µM*	-7%[172 µM]	-6%[88.5 µM]
Cc1cc(NC(=O)c2ccc3c(c2)OCCN(C2CCC2)C3)ccc1F	u	22µM*	-24%[70.6 µM]	u	-2%[88.5 µM]
COC1CCN(C(=O)C2(C)CN(Cc3ccccc3)Cc3ccc(Nc4ccccc4)nc32)CC1 (centres undefined)	u	i	-17%	u	-37%
O=C(NC1CCCCCC1)c1ccc2nccn2c1	-29%[138 µM]	40µM*	-16%[70.6 µM]	u	2%[88.5 µM]
CNC(=O)c1cccc(-c2cnc3[nH]cc(CC(=O)Nc4ccccc4Cl)c3c2)c1	u	u	1%[70.6 µM]	89µM*	-15%[88.5 µM]
COCCOc1ccc2c(n1)CCN(C(=O)NCCC(C)C)C2	-20%	14µM*	4%	-15%	-6%
COc1ccc(CCC(=O)N2CCC(Oc3ccc(-c4noc(C)n4)cc3)C2)cc1 (centres undefined)	-24%	40µM*	-29%	u	i
Cn1ncc2c(C(=O)NCCc3ccccc3F)cc(-c3cccnc3)nc21	-24%	x	x	u	-8%
CC[C@@]1(C(=O)O)C[C@H](C(=O)NCc2ccccn2)[C@H](c2ccc(OC)cc2)N1C	-22%	i	1%	-18%	i
Cc1nc2ccc(C(=O)NCc3cccnc3Oc3ccccc3C)cc2[nH]1	50µM*	i	-20%	u	i
Cc1ccc(C)c(-c2cc3c(=O)n(CCNC(=O)c4ccc(F)cc4Cl)ccn3n2)c1	32µM*	i	-19%	40µM*	i
C[S+](=O)([O-])N1CCN(Cc2ccccc2-c2ccccc2F)CC1	-18%	x	x	-12%	i
COc1ccc(-n2c(=O)c3c(n2Cc2ccccc2)CN(C(=O)C2CCC(OC)CC2)CC3)cc1 (centres undefined)	u	i	1%	-6%	i
O=C(O)c1ccc(-n2nc(-c3ccccc3O)nc2-c2ccccc2O)cc1	x	x	x	x	i
O=C(NCCc1ccccc1)c1ccc2nc(-c3ccccn3)oc2c1	u	x	x	89µM*	i
CCOCC(=O)N1CCCn2cc(-c3ccccc3)nc21	1%	i	0%	u	-27%
COc1ccc(-n2c(CN)n[nH]c2=O)cc1OC	i	i	8%	2%	-4%
O=C(O)c1cnc(NCc2ccccn2)nc1-c1cccc(Cl)c1	0%	i	-7%	5%	i
COc1cc(OC)cc(C(=O)Nc2ccc3c(c2)CN(Cc2ccc4c(c2)OCO4)C(=O)C(C)O3)c1 (centres undefined)	u	i	-12%	u	-16%
SMILES	NIH3T3 tox	FLuc inh	hNpr1 antagonist	HEK293 tox	GPT2 inh
CCNC(=O)N1CCC(Cc2ccc(C(=O)Nc3cccc(F)c3)cc2)CC1	u	25µM*	11µM*	40µM*	i
Cc1cc(N2CCN(Cc3nc(-c4cccc(Cl)c4)no3)CC2)cc(C)n1	22µM*	i	-12%	40µM*	i
CC(C)N1Cc2cc(C(=O)NC3CCN(Cc4ccccc4)CC3)sc2C1	u	i	-11%	u	u
C[S+](=O)([O-])N1CC2ON=C(C(=O)N3CCN(c4ncccn4)CC3)C2C1 (centres undefined)	i	x	x	i	i
CN(C)Cc1nnc(C2CC(NC(=O)c3ccc4scnc4c3)C2)n1C (centres undefined)	-2%	i	-6%	-22%	5.6µM*!
O=[S+]([O-])(Nc1ccccc1)c1ccc2c(c1)OCCN(Cc1ccc(F)cc1)C2	50µM*	i	u	71µM*	4%[88.5 µM]
CCN1C(=O)CN(C(=O)CCc2ccccc2)CC12CCOCC2	-24%	x	x	4%	i
CC(C)(C)c1nc(C(=O)N2CCOCC2)n2ccncc12	-7%[138 µM]	x	x	i	i
C[S+](=O)([O-])CCn1ncc2cc(OCC3CCN(Cc4ccccc4)CC3)ccc21	u	i	6%[70.6 µM]	u	1%[88.5 µM]
Cc1ccc(OCc2nc(C3CCNCC3)no2)cc1	u	i	0%	u	-4%
CC(C)C[C@@H]1N[C@H](C(=O)NCC2CC2)Cc2cn(Cc3cccnc3)c3cccc1c23	u	i	-28%[70.6 µM]	u	1%[88.5 µM]
O=C(O)COc1ccc(-c2nccc3c2C(=O)N(Cc2cccc(C(F)(F)F)c2)CC(COc2ccc4cnccc4c2)O3)cc1 (centres undefined)	u	i	2%	i	-8%
CC(C)(C)c1ccc(C(=O)NCc2nnc3c(-c4nc(C5CC5)no4)cccn23)cc1	u	16µM*	-16%	u	i
COc1ccc(-c2ccc(C(=O)N3CCCC3)c(Cl)c2)nn1	32µM*	x	x	u	x
CCCCC[C@H](CC(=O)NO)C(=O)N[C@H](C(=O)N1CCC[C@H]1CO)C(C)C	x	x	x	x	-25%
COCCn1ccc2c(C3=CCOCC3)nc(-c3ccc4cn[nH]c4c3)cc21	u	i	-2%[70.6 µM]	u	-29%[88.5 µM]
O=C(Nc1ncc(-c2cccc(F)c2)c2c1OCC2)c1c[nH]c2ccccc12	40µM*	u	-12%[70.6 µM]	50µM*	i
Cc1ccc(NC(=O)NC2CCN(c3ccc4nnc(C5CC5)n4n3)C2)cc1F (centres undefined)	u	x	x	-13%	x
COc1ccc(Cl)cc1C(=O)NC1CCN(c2cc(-c3cccs3)[nH]n2)CC1	7.9µM*	i	-22%	u	-18%
CC1CCN(c2ccc(CNC(=O)c3ccc4c(c3)C(O)CCCCCN4C)cc2)CC1 (centres undefined)	40µM*	i	-16%	u	-6%
